The structures appear in SMILES notation. Results filed as inconclusive are left out. Where a call stands in place of a potency, no number is given. Calls of active or inactive are those of the source. Calls follow the shape of the dose curve; as a rule, active = well fitted inhibition curve with a large enough effect; inconclusive = small, poorly fitted or top-dose-only effect; inactive = no such curve, though single readings can be large or run the other way.

A short description of this test: Primary qHTS for small molecule stabilizers of the endoplasmic reticulum resident proteome: Secreted ER Calcium Modulated Protein (SERCaMP) assay (AID 1508630). The settings on record: SH-SY5Y GLuc-SERCaMP (Gaussia luciferase released on ER calcium loss) secretion, thapsigargin, luminescence; series mostly up to 38.4 µM. The method in brief: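 The SH-SY5Y reporter protocol was run at 3 concentrations up to 38.3 uM (primary) or 11 concentrations (follow-up): 16 h compound, 100 nM thapsigargin for 4 h, then extracellular luciferase luminescence.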
As for `O=C(CCCN1CCC(O)(c2ccc(Br)cc2)CC1)c1ccc(F)cc1`, the Potency entry is “inactive”.

As to `C[n+]1c2cc(N)ccc2cc2ccc(N)cc21` (tested in a mixture with another compound), the Potency entry was “inactive”.

As for `CC(C)(Oc1ccc(Cl)cc1)C(=O)O`, the Potency result is “inactive”.

`CC(C)(C)CC(C)(C)c1ccc(OCCOCC[N+](C)(C)Cc2ccccc2)cc1`: the Potency entry was “inactive”.

For the compound `C=CCc1ccc(O)c(OC)c1`, the Potency result was “inactive”.

Consider `C#C[C@]1(OC(C)=O)CC[C@H]2[C@@H]3CCC4=C[C@@H](OC(C)=O)CC[C@@H]4[C@H]3CC[C@@]21C`, for which the Potency result was “inactive”.

With `C#C[C@]1(O)CC[C@H]2[C@@H]3CCc4cc(OC5CCCC5)ccc4[C@H]3CC[C@@]21C`, the Potency entry was “inactive”.

For the compound `Cc1c(C)n(CCN(C)C)c2ccc(C(=O)OCCN(C)C)cc12`, the Potency result was “inactive”.

`Cc1c(C)n(Cc2ccccc2)c2ccc(C(=O)OCCN(C)C)cc12`: the Potency entry was “inactive”.

Take `CCCCCCCCCCOCC(O)CN` (stereo not drawn): the Potency entry is “inactive”.

In the case of `CN=C(NC#N)Nc1ccc(C2=NNC(=O)CC2C)cc1` (stereo not drawn), the Potency result was “inactive”.

On to `CC(C)n1nc(-c2cc3cc(O)ccc3[nH]2)c2c(N)ncnc21`, for which the Potency entry was “inactive”.

Turning to `COc1cc2c(cc1OC)C(=O)C(CC1CCN(Cc3ccccc3)CC1)C2` (stereo not drawn), the Potency entry is “inactive”.

The values are drawn from PubChem BioAssay (NCATS).
